Results filed as inconclusive are left out. Calls of active or inactive are those of the source. Calls come from the whole dose curve; as a rule, active = well fitted curve in the direction sought with a large enough effect; inconclusive = small, poorly fitted or top-dose-only effect, or another doubt; inactive = no such curve, though single readings can be large; an effect the other way counts as inactive or inconclusive.
Tests used:
[1] = qHTS Assay for Identifying Gametocytocidal Compounds (AID 743244);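 note: % is set by controls: 0 for no effect and ±100 for the full control effect; actives lower the fluorescent signal which means gametocytes are killed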; conditions: P. falciparum 3D7 stage III-V gametocytes, alamarBlue, 72 h; max response: active compounds read low
Procedure, shortened: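 Stage III–V gametocytes of P. falciparum 3D7 were seeded at 20,000 cells/well onto pre-dispensed compounds. After 72 h, 37 °C, 5% CO2, alamarBlue was added for another 24 h.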

[2] = qHTS assay for measurement of the activity of small molecule inhibitors on Zika virus induced Caspase-3 activity in human iPSC derived neural progenitor cells (hNPCs) (AID 1224857); note: % of control where 0% means no effect; nearly all actives have a fitted effect of over 65% in size
Procedure, shortened: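 Values are percent inhibition of virus-induced caspase-3/7 signal, scaled between uninfected cells and ZIKV-infected cells. Infection used 2 FFU/cell for 6 h after 1 h compound exposure.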

[3] = qHTS assay for measurement of the activity of small molecule inhibitors on Zika virus induced Caspase-3 activity in human astrocytoma cells (AID 1224859);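 note: plate controls were ZIKV-infected untreated cells for no effect and uninfected cells for full effect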
Procedure, shortened: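 Compound added 1 h pre-infection; ZIKV 2 FFU/cell on SNB-19 cells, 6 h, 37 C/5% CO2. Caspase-Glo 3/7 luminescence; values as % inhibition of ZIKV-induced caspase activity.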

[4] = qHTS assay to identify small molecule inhibitors of chordoma cells - UCH-1 (AID 1259355); note: % is set by controls: 0 for no effect and ±100 for the full control effect; nearly all actives have a fitted effect of over 55% in size
Procedure, shortened: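 Screening used approved and investigational drugs in 15-point titration against 800 seeded cells per well. A fixed combination of auranofin with camptothecin, doxorubicin, rubitecan and topotecan followed compound addition, and growth was scored by CellTiter-Glo after 48hr.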

[5] = qHTS assay to identify small molecule inhibitors of chordoma cells - UCH-2 (AID 1259356); note: series mostly up to about 46 µM; % is set by controls: 0 for no effect and ±100 for the full control effect
[6] = P-glycoprotein substrates identified in KB-8-5-11 adenocarcinoma cell line, qHTS therapeutic library screen (AID 1346987); conditions: outcome: dose series up to 44.5 µM; note: series mostly up to about 44 µM; % is set by controls: 0 for no effect and ±100 for the full control effect; nearly all actives have a fitted effect of over 65% in size
Procedure, shortened: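 In this qHTS, P-gp-rich KB-8-5-11 cells received library compounds across a concentration range. Viability was quantified by luminescence after 72 h at 37 degree C.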

Cc1ccc2c(c1)c1c3n2CCNC3CCC1 (stereo not given)
inactive: max response [1] 5.73% | outcome [2] | outcome [3] | outcome [4] | outcome [5] | outcome [6]

CCOC(N)=O
inactive: max response [1] -2.14% | outcome [2] | outcome [3] | outcome [4] | outcome [5] | outcome [6]

C/C=C/C(=O)N(CC)c1ccccc1C
inactive: max response [1] 21.1% | outcome [2] | outcome [3] | outcome [4] | outcome [5] | outcome [6]

NCc1ccc(S(N)(=O)=O)cc1
inactive: max response [1] -0.707% | outcome [2] | outcome [3] | outcome [4] | outcome [5] | outcome [6]

CC(C(=O)O)c1ccc2c(c1)Cc1cccnc1O2 (stereo not given)
inactive: max response [1] -8.08% | outcome [2] | outcome [3] | outcome [4] | outcome [5] | outcome [6]

C[C@@H]1CCC[C@H](C)N1
inactive: max response [1] 20.8% | outcome [2] | outcome [3] | outcome [4] | outcome [5] | outcome [6]

CC[N+](C)(CC)CCOC(=O)C1c2ccccc2Oc2ccccc21
inactive: max response [1] 7.42% | outcome [2] | outcome [3] | outcome [4] | outcome [5] | outcome [6]

CC(C)CCCC(C)CCCC(C)CCCCC(C)CCCC(C)CCCC(C)C (stereo not given)
inactive: max response [1] 5.26% | outcome [2] | outcome [3] | outcome [4] | outcome [5] | outcome [6]

C[N+](C)(C)CC(O)CC(=O)[O-] (stereo not given)
inactive: max response [1] -7.85% | outcome [2] | outcome [3] | outcome [4] | outcome [5] | outcome [6]

Cc1cc(NC(=O)C2=C(O)c3ccccc3S(=O)(=O)N2C)no1
inactive: max response [1] -9.54% | outcome [2] | outcome [3] | outcome [4] | outcome [5] | outcome [6]

Cc1ccccc1N=Nc1ccc(N=Nc2c(O)ccc3ccccc23)c(C)c1
inactive: max response [1] 7.02% | outcome [2] | outcome [3] | outcome [4] | outcome [5] | outcome [6]

COc1ccccc1OC(=O)Oc1ccccc1OC
inactive: max response [1] 1.99% | outcome [2] | outcome [3] | outcome [4] | outcome [5] | outcome [6]

CN[C@@H]1[C@H](O)[C@H](NC)[C@H]2O[C@@]3(O)C(=O)C[C@@H](C)O[C@H]3O[C@@H]2[C@H]1O
inactive: max response [1] 2.93% | outcome [2] | outcome [3] | outcome [4] | outcome [5] | outcome [6]

CCCCCCCCCCCCCCCCN
inactive: max response [1] 6.4% | outcome [2] | outcome [3] | outcome [4] | outcome [5] | outcome [6]

CCCOC(=O)c1ccc(N)cc1
inactive: max response [1] -6.49% | outcome [2] | outcome [3] | outcome [4] | outcome [5] | outcome [6]

CCc1cccc(CC)c1NC(=O)CN(CC(=O)O)CC(=O)O
inactive: max response [1] 12.1% | outcome [2] | outcome [3] | outcome [4] | outcome [5] | outcome [6]

CN[C@@H]1[C@@H](O)[C@@H](O[C@@H]2[C@H](O)[C@H](O[C@H]3OC(CN)=CC[C@H]3N)[C@@H](N)C[C@H]2N)OCC1(C)O (stereo not given in full)
inactive: max response [1] -9.46% | outcome [2] | outcome [3] | outcome [4] | outcome [5] | outcome [6]

Cc1c(Cn2ccnc2)c2ccccc2n1CCC(=O)O
inactive: max response [1] -9.07% | outcome [2] | outcome [3] | outcome [4] | outcome [5] | outcome [6]

Cc1[nH]c(C)c(Cl)c(=O)c1Cl
inactive: max response [1] -2.25% | outcome [2] | outcome [3] | outcome [4] | outcome [5] | outcome [6]

CCOC(=O)OC(C)OC(=O)[C@@H]1N2C(=O)[C@@H](NC(=O)[C@H](N)c3ccccc3)[C@H]2SC1(C)C (stereo not given in full)
inactive: max response [1] 15.8% | outcome [2] | outcome [3] | outcome [4] | outcome [5] | outcome [6]

CN1CC(=O)NC1=N
inactive: max response [1] -8.6% | outcome [2] | outcome [3] | outcome [4] | outcome [5] | outcome [6]

NC(N)=NCCN1CCCCCCC1
inactive: max response [1] 21% | activity change, negative = inhibition [2] 6.93% [at 0.568 µM] | activity change, negative = inhibition [3] -3.82% [at 0.568 µM] | outcome [4] | outcome [5] | outcome [6]

C[n+]1ccccc1/C=N/O
inactive: max response [1] 8.92% | outcome [2] | outcome [3] | outcome [4] | outcome [5] | outcome [6]

CC(=O)Oc1cccc(C)c1
inactive: max response [1] 19.2% | outcome [2] | outcome [3] | outcome [4] | outcome [5] | outcome [6]

CCCCCCCC(=O)OCC(O)CO (stereo not given)
inactive: max response [1] 0.163% | outcome [2] | outcome [3] | outcome [4] | outcome [5] | outcome [6]

COc1ccccc1OCC(O)CO (stereo not given)
inactive: max response [1] 10.4% | outcome [2] | outcome [3] | outcome [4] | outcome [5] | outcome [6]

NC(=O)N[C@@H](CCC(=O)O)C(=O)O
inactive: max response [1] -4.71% | outcome [2] | outcome [3] | outcome [4] | outcome [5] | outcome [6]

CCC(C)(CN(C)C)OC(=O)c1ccccc1 (stereo not given)
inactive: max response [1] -2.53% | outcome [2] | outcome [3] | outcome [4] | outcome [5] | outcome [6]

C/C=C1\[C@H]2C=C(C)C[C@]1(N)c1ccc(=O)[nH]c1C2
inactive: max response [1] 2.62% | outcome [2] | outcome [3] | outcome [4] | outcome [5] | outcome [6]

CN1CCN(C(=O)C2CCCCC2)CC1
inactive: max response [1] 11.1% | outcome [2] | outcome [3] | outcome [4] | outcome [5] | outcome [6]

Reference: PubChem BioAssay (NCATS)
